The whole screen tested about 310,000 compounds, of which about 14,000 (4.5%) showed an effect of 50% or more. Effects have a minus sign here. The sample holds strong results, similar compounds and a random draw of the others, so the mix is not that of the screen.
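Also: peak tail current of the secondary pulse compared with the same well before compound.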

In the test the target is human ether-à-go-go-related gene (hERG) potassium channel (human, UniProt Q12809). As to the kind of experiment: primary screen, population patch clamp on CHO cells stably expressing hERG; higher = less effect of the substance.
Chain of human ether-à-go-go-related gene (hERG) potassium channel (Q12809 whole entry, looked up): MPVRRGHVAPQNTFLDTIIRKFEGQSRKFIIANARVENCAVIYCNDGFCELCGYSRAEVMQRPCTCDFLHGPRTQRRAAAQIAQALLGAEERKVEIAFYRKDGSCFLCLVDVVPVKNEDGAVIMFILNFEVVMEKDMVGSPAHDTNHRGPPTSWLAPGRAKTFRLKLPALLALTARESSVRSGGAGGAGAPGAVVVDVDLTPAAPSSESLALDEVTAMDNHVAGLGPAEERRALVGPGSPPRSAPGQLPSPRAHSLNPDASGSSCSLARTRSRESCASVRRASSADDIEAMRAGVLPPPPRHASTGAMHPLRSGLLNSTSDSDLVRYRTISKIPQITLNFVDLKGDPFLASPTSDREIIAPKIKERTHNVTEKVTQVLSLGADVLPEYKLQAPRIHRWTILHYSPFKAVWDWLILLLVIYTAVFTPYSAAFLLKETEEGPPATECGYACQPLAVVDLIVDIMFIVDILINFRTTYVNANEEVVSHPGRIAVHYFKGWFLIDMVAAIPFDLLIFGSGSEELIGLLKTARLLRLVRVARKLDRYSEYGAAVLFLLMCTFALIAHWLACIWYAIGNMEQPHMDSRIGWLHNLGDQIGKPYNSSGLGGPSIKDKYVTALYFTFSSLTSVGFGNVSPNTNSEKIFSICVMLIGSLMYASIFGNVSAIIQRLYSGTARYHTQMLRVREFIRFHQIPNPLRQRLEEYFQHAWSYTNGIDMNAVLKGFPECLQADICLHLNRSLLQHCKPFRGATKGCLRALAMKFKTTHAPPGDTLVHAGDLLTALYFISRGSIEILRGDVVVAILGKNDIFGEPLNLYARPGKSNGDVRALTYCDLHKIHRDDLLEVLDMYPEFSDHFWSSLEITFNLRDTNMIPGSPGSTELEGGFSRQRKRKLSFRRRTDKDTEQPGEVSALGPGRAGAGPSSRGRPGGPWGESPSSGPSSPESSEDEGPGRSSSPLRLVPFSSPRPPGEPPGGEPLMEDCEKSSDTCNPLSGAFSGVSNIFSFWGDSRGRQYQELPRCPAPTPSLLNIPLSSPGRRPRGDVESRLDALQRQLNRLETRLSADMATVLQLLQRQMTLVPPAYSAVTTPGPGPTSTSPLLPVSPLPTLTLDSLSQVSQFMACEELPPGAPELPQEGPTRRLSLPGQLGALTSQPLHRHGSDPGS
Turning to `CCN(CC)CCN(C(=O)CCOc1ccccc1)c1nc2c(F)cc(F)cc2s1.Cl`, the “hERG current change (%, negative = inhibition) at 10uM” value is listed as -8.13%. `CC(NC1CCCCC1)C(=O)NN=C(c1ccccc1)c1ccccc1` (stereo not shown): the “hERG current change (%, negative = inhibition) at 10uM” value is listed as -32.1%. The figure for `Cc1cc(C)cc(NC(=O)C2CCN(C(=O)[C@@H]3Cc4ccccc4CN3)CC2)c1` is -67.7%; for `Nc1c2c(nc3c1CCCC3)CCCC2.O=C(O)c1cc[nH]c(=O)c1` it is -10.1%.

As for `CC(=O)N1CCN(Cc2nc3cc(NC(=O)c4ccccc4Cl)ccc3n2C)CC1`, the “hERG current change (%, negative = inhibition) at 10uM” value is on record as -20.8%. The figure for `O=C(O)C(=O)O.O=S(=O)(c1ccc(F)cc1)N1CCN(CC(O)COc2ccccc2F)CC1` (stereo not shown) is -14.5%; for `Cc1ccc(N(CC(O)CN2CCCC2)S(=O)(=O)c2ccc(C)cc2)cc1.Cl` (stereo not shown) it is -76.4%; for `COc1ccccc1C(=O)N1CCN(Cc2nc3cc([N+](=O)[O-])ccc3n2C)CC1` it is -67.6%. The figure for `O=C(COc1ccccc1)Nc1nnc(-c2ccccc2Cl)o1` is 8.56%.

For the compound `Cc1csc(NC(=O)C2C3C=CC(C3)C2C(=O)O)n1` (stereo not shown), the “hERG current change (%, negative = inhibition) at 10uM” value is reported as -6.11%. The figure for `CSc1ccccc1NC(=O)CN1CCCCC1C` (stereo not shown) is 0.324%. In the case of `Cc1cc(NC(=O)CN2CCCCC2)n(-c2ccccc2)n1`, the “hERG current change (%, negative = inhibition) at 10uM” value is given as 6.65%. Regarding `CC(=O)N1CC[n+]2c(-c3ccc(Cl)cc3)csc21.[Br-]`, the “hERG current change (%, negative = inhibition) at 10uM” value is recorded as -1.19%. With `O=C1NC(=O)C(Nc2cccc3ccccc23)S1` (stereo not shown) the figure was 7.89%.

`CCOc1ccc(C2C(C#N)=C(N)SC(N)=C2C#N)cc1OCC`: the “hERG current change (%, negative = inhibition) at 10uM” value stood at 13.5%. The figure for `CCn1c(SCC(=O)Nc2cccc(NC(C)=O)c2)nnc1-c1ccco1` is 14.8%. With `O=C(CNC(=S)N(CCCN1CCOCC1)Cc1cccs1)N1CCCCCC1` the figure was -41.4%; with `CCN(CC)CCn1c(=N)n(CCO)c2ccccc21`, 5.99%. With `c1cc(-c2ccncc2)ccn1` the figure was 20.9%. Consider `CCOc1ccc(Br)cc1/C(C)=N\NC1=NCCN1.Cl`, for which the “hERG current change (%, negative = inhibition) at 10uM” value is on record as -48.6%. Take `CCN(CC)CC(=O)NC1CCCc2c1cnn2-c1cc(F)cc(F)c1` (stereo not shown): the “hERG current change (%, negative = inhibition) at 10uM” value was determined as -9.77%. The figure for `O=C(CN1CCN(C(=O)c2ccc(-c3nc4ccccc4s3)o2)CC1)Nc1ccc(F)cc1` is -72.3%; for `Cc1cc(C)n(-c2nc3c(c(=O)[nH]c(=O)n3C)n2C)n1` it is 10.1%. With `COc1ccc(-c2nnc(SCC(=O)N(Cc3ccccc3)C(C)(C)C)o2)cc1OC` the figure was -22.9%. As for `CCc1cc(=O)oc2cc(C)cc(OC(C)C(=O)NCCCn3ccnc3)c12` (stereo not shown), the “hERG current change (%, negative = inhibition) at 10uM” value is on record as -30.9%.
